According to the OligoGym collection:

molecular target: PTPN7; assay: pooled miR-30 sensor sort-seq; sequence = guide strand; settings: shRNA
Note: reference of the scale not given here.

Q: Which sensor-assay potency score (higher = more potent) does the source give for TTTGTCTGTCATAAATGCCAGC here?
A: -0.867

Q: How did the sensor-assay potency score (higher = more potent) turn out when TTGGCATTGATGTAATCTCCGT was run?
A: -0.978

Q: TTCTGGTGTCTGATGGTCTGGC was tested. Which sensor-assay potency score (higher = more potent) did it give?
A: -0.217

molecular target: PTPRT; assay: as above; settings: shRNA

Q: With TATCTGATATTCATTGACCTGA as the sequence, how does the sensor-assay potency score (higher = more potent) read?
A: -0.134

Q: TTGAGTCGCAATGTAGTGCCGA was tested. Which sensor-assay potency score (higher = more potent) did it give?
A: -0.352

Q: With TTTGTGACCATGACGATGCTGG as the sequence, how does the sensor-assay potency score (higher = more potent) read?
A: 0.113

Q: TATTGTAGTAGAGAGAACGGAA was tested. Which sensor-assay potency score (higher = more potent) did it give?
A: -0.217

Q: How did the sensor-assay potency score (higher = more potent) turn out when TAAGTCATCTGCATCCTCGGTT was run?
A: 0.728

Q: With TTTGCTTTGAGGCACTTCCTTT as the sequence, how does the sensor-assay potency score (higher = more potent) read?
A: -1.11

Q: With TTGGTCTTGATCTTGAGCCTAT as the sequence, how does the sensor-assay potency score (higher = more potent) read?
A: -0.529

Q: How did the sensor-assay potency score (higher = more potent) turn out when TAGTGTAGAGAATCGAGGCTGG was run?
A: 0.97

Q: TATCTTGTTTGTCTCTTCCAAA was tested. Which sensor-assay potency score (higher = more potent) did it give?
A: -1.13

Q: Which sensor-assay potency score (higher = more potent) does the source give for TAGTTGATCTCGTAGAGCGTGA here?
A: -0.257

Q: For TAGATTTTTTAACACAGCCATG, which sensor-assay potency score (higher = more potent) is on record?
A: -1.72

Q: TAATCGAACACCAGCCTCCAGA was tested. Which sensor-assay potency score (higher = more potent) did it give?
A: -0.958
